From PubChem BioAssay (NCATS)
Results filed as inconclusive are left out. Calls of active or inactive are those of the source. Unless noted, calls follow the shape of the dose curve; as a rule, active = well fitted curve in the direction sought with a large enough effect; inconclusive = small, poorly fitted or top-dose-only effect, or another doubt; inactive = no such curve, though single readings can be large; an effect the other way counts as inactive or inconclusive.

Assays:
[1] = target: Lysosomal acid glucosylceramidase (Homo sapiens) (UniProt P04062); assay: Glucocerebrosidase-p2 (AID 348; in the data active = potency below about 10 µM; also: potency is read from the fitted curve at half-maximal effect); conditions: purified GBA, blue fluorogenic substrate, 40 min
Chain of Lysosomal acid glucosylceramidase (Homo sapiens) (P04062 whole entry, looked up): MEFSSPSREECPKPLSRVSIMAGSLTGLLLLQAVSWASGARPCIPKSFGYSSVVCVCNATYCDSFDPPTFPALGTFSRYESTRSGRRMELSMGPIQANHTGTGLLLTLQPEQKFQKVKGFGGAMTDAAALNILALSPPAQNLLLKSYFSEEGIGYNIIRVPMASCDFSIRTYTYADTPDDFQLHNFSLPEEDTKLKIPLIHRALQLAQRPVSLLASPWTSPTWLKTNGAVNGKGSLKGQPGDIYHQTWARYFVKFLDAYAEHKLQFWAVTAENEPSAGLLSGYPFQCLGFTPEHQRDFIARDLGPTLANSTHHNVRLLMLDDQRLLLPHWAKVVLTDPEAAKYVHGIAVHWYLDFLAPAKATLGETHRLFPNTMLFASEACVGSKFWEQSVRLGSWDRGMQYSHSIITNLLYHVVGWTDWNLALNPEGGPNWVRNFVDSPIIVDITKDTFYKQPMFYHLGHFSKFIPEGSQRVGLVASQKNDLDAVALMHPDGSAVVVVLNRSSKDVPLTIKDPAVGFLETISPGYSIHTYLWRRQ
In short: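 Compounds titrated from 0.6 nM upwards against 0.2 nM enzyme in pH 5.9 citric acid/KH2PO4, taurocholate, tween-20; blue fluorogenic substrate 80 uM, 40 min room temperature, stopped and read Ex 365/Em 440 for AC50.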

[2] = AP1 Signaling Pathway (AID 357; active = well fitted curve in either direction with a large enough effect, not every such curve was filed as active;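 also: ME-180 reporter cells stimulated with EGF at its EC50 level; % is scaled to controls: 0 for no effect and ±100 for the full control effect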); conditions: ME-180 AP-1-bla reporter, EGF-induced, beta-lactamase ratio, 5 h; at 7.69 µM (top of the series) unless noted
In short: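 Titration-series screen for positive or negative modulators of EC50 EGF-induced signaling in ME-180 cells carrying an AP-1-driven beta-lactamase reporter. After 5 hours at 37 degrees Celsius, CCF4 460nm/530nm emission ratio gave %Activity; AC50 values derived.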

[3] = target: Cytochrome P450 1A2 (Homo sapiens) (UniProt P05177); assay: p450-cyp1a2 (AID 410; calls by dose curve;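 also: -100% = full effect of reference inhibitor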)
Chain of Cytochrome P450 1A2 (Homo sapiens) (P05177 whole entry, looked up): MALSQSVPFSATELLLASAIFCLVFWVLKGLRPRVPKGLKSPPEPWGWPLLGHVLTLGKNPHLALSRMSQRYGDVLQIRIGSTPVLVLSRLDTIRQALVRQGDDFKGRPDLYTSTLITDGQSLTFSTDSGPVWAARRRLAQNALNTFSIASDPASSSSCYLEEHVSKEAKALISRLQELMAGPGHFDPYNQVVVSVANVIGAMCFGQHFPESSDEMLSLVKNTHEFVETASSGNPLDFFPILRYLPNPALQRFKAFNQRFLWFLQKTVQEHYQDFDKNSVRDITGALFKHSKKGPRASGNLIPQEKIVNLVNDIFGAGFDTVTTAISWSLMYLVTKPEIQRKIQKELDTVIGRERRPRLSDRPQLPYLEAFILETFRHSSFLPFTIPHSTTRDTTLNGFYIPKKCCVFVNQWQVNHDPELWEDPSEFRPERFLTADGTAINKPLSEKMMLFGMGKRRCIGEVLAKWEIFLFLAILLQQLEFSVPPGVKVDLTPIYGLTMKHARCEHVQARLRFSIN
In short: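 Inhibition was calculated relative to 57 uM furafylline (full inhibition). The reaction used human CYP1A2 at 20nM with Luciferin-ME at its Km, 100uM, driven by an NADPH-regenerating system for 60 min at room temperature.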

[4] = NFAT Signaling Pathway (AID 444; active = well fitted curve in either direction with a large enough effect, not every such curve was filed as active;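 also: carbachol stimulus at about its EC50 of 1 µM final; % is scaled to controls: 0 for no effect and ±100 for the full control effect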); conditions: Jurkat NFAT-bla M1, carbachol, beta-lactamase ratio, 5 h; at 7.69 µM (top of the series) unless noted
In short: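 Jurkat cells carrying an NFAT-driven β-lactamase reporter and co-transfected muscarinic M1 receptor were treated with compound plus carbachol (1 uM final, an EC50 level) for 5 h at 37 °C. CCF4 loading followed for 1 h at RT; 460/530 nm ratio gave %activity.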

[5] = Stat Signaling Pathway (AID 446; active = well fitted curve in either direction with a large enough effect, not every such curve was filed as active;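 also: ME-180 cervical cancer cells given 40 pM IL-6 alongside compound; SIE-controlled beta-lactamase reporter measured as 460/530 nm FRET emission ratio; % is scaled to controls: 0 for no effect and ±100 for the full control effect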); conditions: ME-180 SIE beta-lactamase reporter, IL-6 stimulated, 5 h; at 7.69 µM (top of the series) unless noted
In short: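 Screening format detects activators and inhibitors alike: ME-180 SIE-bla cells stimulated at 40 pM IL-6 for 5 hrs with compound, then dual-emission beta-lactamase read at 405 nm excitation.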

[6] = target: Glucocorticoid receptor (Homo sapiens) (UniProt P04150); assay: GR-GFP Redistribution (AID 450;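 active = compounds whose dose series gives a full or clear partial fitted curve of increased nuclear translocation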; also: potency is read from the fitted curve at half-maximal effect); conditions: U2OS GR-GFP nuclear translocation, laser cytometry, 2 h
Chain of Glucocorticoid receptor (Homo sapiens) (P04150 whole entry, looked up, the tested form may be a part): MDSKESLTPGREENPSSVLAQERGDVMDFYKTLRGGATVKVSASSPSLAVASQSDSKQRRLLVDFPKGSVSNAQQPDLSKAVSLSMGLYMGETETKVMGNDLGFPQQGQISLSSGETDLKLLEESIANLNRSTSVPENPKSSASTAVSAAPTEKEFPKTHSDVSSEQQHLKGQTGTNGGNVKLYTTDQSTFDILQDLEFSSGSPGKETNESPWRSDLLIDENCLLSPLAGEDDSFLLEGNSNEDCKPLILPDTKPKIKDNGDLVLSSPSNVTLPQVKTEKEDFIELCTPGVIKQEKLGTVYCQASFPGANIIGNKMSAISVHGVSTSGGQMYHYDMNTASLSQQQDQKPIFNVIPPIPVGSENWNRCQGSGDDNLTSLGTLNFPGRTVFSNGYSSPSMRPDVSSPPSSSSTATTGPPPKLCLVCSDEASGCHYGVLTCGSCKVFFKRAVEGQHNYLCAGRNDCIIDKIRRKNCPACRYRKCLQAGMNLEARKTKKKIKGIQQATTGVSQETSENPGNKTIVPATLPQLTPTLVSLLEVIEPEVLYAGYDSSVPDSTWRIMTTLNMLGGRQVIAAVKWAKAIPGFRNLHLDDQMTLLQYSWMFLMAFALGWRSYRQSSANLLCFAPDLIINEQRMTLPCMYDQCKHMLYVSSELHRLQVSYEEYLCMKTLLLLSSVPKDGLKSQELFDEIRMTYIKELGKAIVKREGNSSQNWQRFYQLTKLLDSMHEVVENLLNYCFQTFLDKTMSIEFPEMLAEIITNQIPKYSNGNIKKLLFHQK

[7] = target: Glucocorticoid receptor (Homo sapiens) (UniProt P04150); assay: GR-EFC Redistribution (AID 451; calls by dose curve; also: potency is read from the fitted curve at half-maximal effect); conditions: CHO-K1 GR-EFC translocation, beta-gal luminescence, 2 h
In short: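 CHO-K1 cells stably expressing nuclear-localized β-gal enzyme acceptor and GR fused C-terminally to the enzyme donor fragment; ligand-driven nuclear translocation restores β-gal by complementation. Compounds titrated up to 46 uM final, 2 h at 37 °C; luminescence read.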

[8] = target: Mitogen-activated protein kinase 10 (Mus musculus) (UniProt Q61831); assay: JNK3 AlphaScreen Assay (AID 530; active = well fitted curve in either direction with a large enough effect, not every such curve was filed as active;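 also: kinase came from lysate of stimulated human HepG2 cells; signal reports phosphorylation of biotinylated GST-cJun 1-79 at Ser73 with 10 µM ATP; % is scaled to controls: 0 for no effect and ±100 for the full control effect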)
In short: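 JNK3 came from HepG2 lysates pre-activated with IL-1beta and TNF-alpha and phosphorylated biotinylated GST-cJun (1-79) at 10 uM ATP, pH 7.6, room temperature. Compounds were titrated. AlphaScreen signal used anti-phospho-cJun (Ser73) antibody.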

[9] = target: 3',5'-cyclic-AMP phosphodiesterase 4B (Homo sapiens) (UniProt Q07343); assay: qHTS Assay for Inhibitors of PDE-IV (AID 607; active = well fitted activation curve with a large enough effect in the main read-out, with a control signal flat, not every such curve was filed as active; also: % of control where 0% means no effect)
Chain of 3',5'-cyclic-AMP phosphodiesterase 4B (Homo sapiens) (Q07343 whole entry, looked up): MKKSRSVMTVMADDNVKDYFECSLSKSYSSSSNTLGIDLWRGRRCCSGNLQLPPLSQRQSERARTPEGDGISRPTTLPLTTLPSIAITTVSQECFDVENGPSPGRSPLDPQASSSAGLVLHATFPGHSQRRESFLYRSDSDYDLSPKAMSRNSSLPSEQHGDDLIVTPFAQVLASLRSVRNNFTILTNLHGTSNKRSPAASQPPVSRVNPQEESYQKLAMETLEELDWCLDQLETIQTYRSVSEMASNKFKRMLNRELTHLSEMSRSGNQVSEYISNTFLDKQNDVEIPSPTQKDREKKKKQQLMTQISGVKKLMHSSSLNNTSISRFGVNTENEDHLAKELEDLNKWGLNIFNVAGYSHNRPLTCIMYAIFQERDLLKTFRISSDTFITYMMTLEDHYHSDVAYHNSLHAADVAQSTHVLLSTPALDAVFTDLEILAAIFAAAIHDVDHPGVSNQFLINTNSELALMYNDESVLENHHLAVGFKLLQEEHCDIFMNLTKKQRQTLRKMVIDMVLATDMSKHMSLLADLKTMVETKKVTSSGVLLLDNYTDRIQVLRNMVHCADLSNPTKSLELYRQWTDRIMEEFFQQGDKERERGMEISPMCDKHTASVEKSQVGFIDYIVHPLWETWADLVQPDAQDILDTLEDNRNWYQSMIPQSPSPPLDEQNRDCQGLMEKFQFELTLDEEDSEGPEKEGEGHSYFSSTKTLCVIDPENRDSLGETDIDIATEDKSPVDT
In short: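 The readout is membrane depolarisation from a cAMP-sensing CNG channel, detected with a potential dye at ex 535/em 590. Cells were HEK293-derived (endogenous PDE-IV) at 1000 cells/well, titrated up to 22.9 uM final.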

[10] = target: ATP-dependent 6-phosphofructokinase (Trypanosoma brucei brucei) (UniProt O15648); assay: qHTS Assay to Find Inhibitors of T. brucei phosphofructokinase: hit validation (AID 492961)
Chain of ATP-dependent 6-phosphofructokinase (Trypanosoma brucei brucei) (O15648 whole entry, looked up): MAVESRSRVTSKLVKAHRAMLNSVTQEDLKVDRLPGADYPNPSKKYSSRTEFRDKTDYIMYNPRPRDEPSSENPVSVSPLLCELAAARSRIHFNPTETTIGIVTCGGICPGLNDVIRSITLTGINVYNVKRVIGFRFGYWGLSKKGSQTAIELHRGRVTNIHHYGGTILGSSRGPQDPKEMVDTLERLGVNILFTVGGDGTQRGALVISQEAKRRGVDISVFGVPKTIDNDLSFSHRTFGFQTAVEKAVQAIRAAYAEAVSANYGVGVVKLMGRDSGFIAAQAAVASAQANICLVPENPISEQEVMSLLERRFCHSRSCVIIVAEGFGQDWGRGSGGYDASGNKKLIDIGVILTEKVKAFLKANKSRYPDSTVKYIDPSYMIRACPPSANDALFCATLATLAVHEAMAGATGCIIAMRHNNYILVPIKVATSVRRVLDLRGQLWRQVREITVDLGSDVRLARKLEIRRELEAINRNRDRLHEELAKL
In short: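 Reaction: 0.1 M triethanolamine pH 8.0, 5 mM MgCl2, F6P 0.5 mM, ATP 0.1 mM, PFK 1.25 nM, 45 min RT. Read-out: ADP-Glo luminescence. Analysis: concentration-response fits, classed by r2 and efficacy.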

[11] = target: Ubiquitin carboxyl-terminal hydrolase 1 (Homo sapiens) (UniProt O94782); assay: Inhibitors of USP1/UAF1: Pilot qHTS (AID 504865);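 also: rhodamine fluorescence freed from ubiquitin-rhodamine substrate followed over time; top concentration of the series differs between compounds; % is scaled to controls: 0 for no effect and ±100 for the full control effect; nearly all actives have a fitted effect of over 35% in size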
Chain of Ubiquitin carboxyl-terminal hydrolase 1 (Homo sapiens) (O94782 whole entry, looked up): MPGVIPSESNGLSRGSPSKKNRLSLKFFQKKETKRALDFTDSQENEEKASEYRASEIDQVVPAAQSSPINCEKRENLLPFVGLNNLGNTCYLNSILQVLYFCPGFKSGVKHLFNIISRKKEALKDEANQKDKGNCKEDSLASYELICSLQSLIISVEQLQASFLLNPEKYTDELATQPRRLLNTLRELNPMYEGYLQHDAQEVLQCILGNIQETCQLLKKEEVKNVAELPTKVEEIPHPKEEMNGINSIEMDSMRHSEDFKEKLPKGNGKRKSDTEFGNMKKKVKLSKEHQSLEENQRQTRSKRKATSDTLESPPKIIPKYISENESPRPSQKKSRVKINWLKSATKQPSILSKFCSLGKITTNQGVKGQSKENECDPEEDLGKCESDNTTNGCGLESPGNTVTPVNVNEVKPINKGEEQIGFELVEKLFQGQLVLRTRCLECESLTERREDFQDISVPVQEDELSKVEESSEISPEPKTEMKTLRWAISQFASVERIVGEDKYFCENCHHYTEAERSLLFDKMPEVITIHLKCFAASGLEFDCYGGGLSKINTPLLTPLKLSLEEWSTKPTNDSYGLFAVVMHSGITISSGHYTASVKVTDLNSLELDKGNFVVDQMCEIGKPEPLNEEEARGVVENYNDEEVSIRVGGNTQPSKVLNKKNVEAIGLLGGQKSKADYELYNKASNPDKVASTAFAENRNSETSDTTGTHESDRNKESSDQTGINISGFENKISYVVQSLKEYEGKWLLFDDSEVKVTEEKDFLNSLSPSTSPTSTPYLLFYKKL
In short: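 USP1/UAF1 complex at 1 nM preincubated 15 min at room temperature with compound, then Ub-Rho substrate added at 150 nM final. Fluorescence (480/540 nm) read kinetically in 50 mM HEPES pH 7.8, 0.5 mM EDTA, 1 mM TCEP, 0.1 mg/ml BSA, 0.01% Tween-20.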

[12] = target: Luciferin 4-monooxygenase (Photinus pyralis) (UniProt P08659); assay: Biochemical firefly luciferase enzyme assay for NPC (AID 624030);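 also: purified P. pyralis luciferase at 10 nM with luciferin and ATP substrate; 0% = DMSO and -100% = full luciferase inhibition by PTC124 control; nearly all actives have a fitted effect of over 70% in size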
Chain of Luciferin 4-monooxygenase (Photinus pyralis) (P08659 whole entry, looked up): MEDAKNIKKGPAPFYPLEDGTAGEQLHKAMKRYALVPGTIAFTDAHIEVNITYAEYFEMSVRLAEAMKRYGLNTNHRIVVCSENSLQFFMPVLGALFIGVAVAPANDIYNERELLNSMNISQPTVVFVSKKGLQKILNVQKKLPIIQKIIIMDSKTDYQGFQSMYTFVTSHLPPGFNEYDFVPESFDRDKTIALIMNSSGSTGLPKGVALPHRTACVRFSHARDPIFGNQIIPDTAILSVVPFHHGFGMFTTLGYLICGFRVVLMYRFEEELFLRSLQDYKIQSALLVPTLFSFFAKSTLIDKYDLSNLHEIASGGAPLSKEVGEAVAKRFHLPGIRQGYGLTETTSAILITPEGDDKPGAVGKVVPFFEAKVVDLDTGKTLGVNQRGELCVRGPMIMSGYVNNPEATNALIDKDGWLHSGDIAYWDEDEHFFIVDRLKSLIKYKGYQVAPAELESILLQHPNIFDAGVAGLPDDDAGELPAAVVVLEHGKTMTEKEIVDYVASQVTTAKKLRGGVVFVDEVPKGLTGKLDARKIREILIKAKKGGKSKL
In short: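 Counter-screen for direct inhibition of the luciferase enzyme by approved-drug library compounds, run at 10 nM enzyme in 50 mM Tris acetate (final). Luminescence was read within 5 min of enzyme-buffer addition and normalized to PTC124 versus DMSO (0%).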

[13] = S16 Schwann cell viability assay (CellTiter-Glo assay) (AID 624031);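 also: cellular ATP luminescence as a viability measure; plate controls were DMSO-treated cells for no effect and cell-free wells for full effect; nearly all actives have a fitted effect of over 70% in size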
In short: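 This viability control uses native rat S16 Schwann cells grown in DMEM plus 10% FBS. After a 24 h compound treatment at 37 °C, CellTiter-Glo luminescence reports ATP content, scaled against DMSO-treated and cell-free wells.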

[14] = S16 Schwann cell PMP22 intronic element beta-lactamase assay (AID 624044; calls by dose curve;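 also: 0% = DMSO and -100% = potassium clavulanate positive control; nearly all actives have a fitted effect of over 15% in size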)
In short: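 Rat S16 Schwann cells with beta-Lac driven by a PMP22 intronic element, compound-treated 24 h at 37 °C. LiveBLAzer FRET B/G read: 460 nm normalized to potassium clavulanate vs DMSO; 535 nm FRET as viability; concentration-effect curves classified.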

[15] = qHTS profiling for inhibitors of Plasmodium falciparum proliferation (AID 504749);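 also: 0% = DMSO vehicle and full inhibition = artemisinin control; nearly all actives have a fitted effect of over 60% in size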; conditions: P. falciparum in erythrocytes, SYBR Green DNA, 72 h, at 28.7 µM (top of the series)
In short: (§1)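 P. falciparum-infected erythrocytes (0.3% parasitemia, 2.5% hematocrit final) were exposed to compounds for 72 h at 37 C in 5% CO2, then lysed with SYBR Green buffer overnight at room temperature; parasite DNA fluorescence was normalized to artemisinin and DMSO controls.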

3D7 = assay: as above; conditions: P. falciparum in erythrocytes, SYBR Green DNA, 72 h; series mostly up to 28.7 µM
In short: as §1

7G8 = assay: as above; conditions: P. falciparum in erythrocytes, SYBR Green DNA, 72 h; series mostly up to 28.7 µM
In short: as §1

AA1029 = assay: as above; conditions: P. falciparum in erythrocytes, SYBR Green DNA, 72 h; series mostly up to 28.7 µM
In short: as §1

AS120 = assay: as above; conditions: P. falciparum in erythrocytes, SYBR Green DNA, 72 h; series mostly up to 28.7 µM
In short: as §1

ATS189 = assay: as above; conditions: P. falciparum in erythrocytes, SYBR Green DNA, 72 h; series mostly up to 28.7 µM
In short: as §1

ATS95 = assay: as above; conditions: P. falciparum in erythrocytes, SYBR Green DNA, 72 h; series mostly up to 28.7 µM
In short: as §1

C2A = assay: as above; conditions: P. falciparum in erythrocytes, SYBR Green DNA, 72 h; series mostly up to 28.7 µM
In short: as §1

CP185 = assay: as above; conditions: P. falciparum in erythrocytes, SYBR Green DNA, 72 h; series mostly up to 28.7 µM
In short: as §1

CP191 = assay: as above; conditions: P. falciparum in erythrocytes, SYBR Green DNA, 72 h; series mostly up to 28.7 µM
In short: as §1

CP192 = assay: as above; conditions: P. falciparum in erythrocytes, SYBR Green DNA, 72 h; series mostly up to 28.7 µM
In short: as §1

CP194 = assay: as above; conditions: P. falciparum in erythrocytes, SYBR Green DNA, 72 h; series mostly up to 28.7 µM
In short: as §1

CP201 = assay: as above; conditions: P. falciparum in erythrocytes, SYBR Green DNA, 72 h; series mostly up to 28.7 µM
In short: as §1

CP203 = assay: as above; conditions: P. falciparum in erythrocytes, SYBR Green DNA, 72 h; series mostly up to 28.7 µM
In short: as §1

CP211 = assay: as above; conditions: P. falciparum in erythrocytes, SYBR Green DNA, 72 h; series mostly up to 28.7 µM
In short: as §1

CP215 = assay: as above; conditions: P. falciparum in erythrocytes, SYBR Green DNA, 72 h; series mostly up to 28.7 µM
In short: as §1

CP217 = assay: as above; conditions: P. falciparum in erythrocytes, SYBR Green DNA, 72 h; series mostly up to 28.7 µM
In short: as §1

CP237 = assay: as above; conditions: P. falciparum in erythrocytes, SYBR Green DNA, 72 h; series mostly up to 28.7 µM
In short: as §1

CP238 = assay: as above; conditions: P. falciparum in erythrocytes, SYBR Green DNA, 72 h; series mostly up to 28.7 µM
In short: as §1

CP247 = assay: as above; conditions: P. falciparum in erythrocytes, SYBR Green DNA, 72 h; series mostly up to 28.7 µM
In short: as §1

CP250 = assay: as above; conditions: P. falciparum in erythrocytes, SYBR Green DNA, 72 h; series mostly up to 28.7 µM
In short: as §1

CP252 = assay: as above; conditions: P. falciparum in erythrocytes, SYBR Green DNA, 72 h; series mostly up to 28.7 µM
In short: as §1

CC(C)(C)NC[C@@H](O)c1ccc(O)c(CO)n1
inactive: Potency [1] > 11.4 µM | activity change, negative = inhibition [2] -2.07% | activity change, negative = inhibition [3] 10.1% [at 2.29 µM] | activity change, negative = inhibition [4] 10.1% | activity, negative = inhibition [5] 19.4% | Potency [6] > 46 µM | Potency [7] > 9.22 µM | Potency [8] | Potency [9] | outcome [10] | Potency [11] | outcome [12] | Potency [13] | outcome [14] | activity, negative = inhibition ([15]; parasite line A) 8.88% | activity, negative = inhibition ([15]; parasite line B) 0.372% | Potency (3D7) | Potency (7G8) | Potency (AA1029) | Potency (AS120) | Potency (ATS189) | Potency (ATS95) | Potency (C2A) | Potency (CP185) | Potency (CP191) | Potency (CP192) | Potency (CP194) | Potency (CP201) | Potency (CP203) | Potency (CP211) | Potency (CP215) | Potency (CP217) | Potency (CP237) | Potency (CP238) | Potency (CP247) | Potency (CP250) | Potency (CP252)
